Assay outcomes from PubChem.
Coupling enz = coupling enzyme interference in Giardia aldolase counter-screen. coupling enzyme system counterscreen, AmpLite Red fluorescence. activity change, negative = inhibition, % at 58.2 µM, hits read low. actives 0.67% (n = 290,000). AID 2472; in the data active = activity change below about -30%
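Counterscreen lacking aldolase: glyceraldehyde-3-phosphate coupling-enzyme reagent preincubated 10 min at RT with compound (at 57.5 uM final), then substrate/coupling system with AmpLite Red added; fluorescence read at 525/598 nm after 20 min RT.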
Tau fluor cs = counter-screen for tau fibril formation inhibitors; actives 0.93% (n = 280,000); Potency, µM (titrated, usually from 57.7 µM); AID 1463; tau K18 P301L Alexa594 fluorescence, heparin fibrillization; note: nearly all actives have a fitted effect of over 55% in size
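Human K18 P301L tau (15 uM unlabeled plus 0.24 uM Alexa 594-labeled, final) in 100 mM sodium acetate pH 7 was mixed with compound and 20 uM heparin and incubated 6 hr at 37 C.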
G9a block = inhibitors of human histone lysine methyltransferase G9a. G9a H3K9 monomethylation, AlphaScreen, 2 h. AID 504332. actives 8.8% (n = 350,000). Potency, µM (titrated, usually from 102 µM), hits mostly inhibitors; note: nearly all actives have a fitted effect of over 75% in size
Target sequence (Q96KQ7 913-1193 limits assumed): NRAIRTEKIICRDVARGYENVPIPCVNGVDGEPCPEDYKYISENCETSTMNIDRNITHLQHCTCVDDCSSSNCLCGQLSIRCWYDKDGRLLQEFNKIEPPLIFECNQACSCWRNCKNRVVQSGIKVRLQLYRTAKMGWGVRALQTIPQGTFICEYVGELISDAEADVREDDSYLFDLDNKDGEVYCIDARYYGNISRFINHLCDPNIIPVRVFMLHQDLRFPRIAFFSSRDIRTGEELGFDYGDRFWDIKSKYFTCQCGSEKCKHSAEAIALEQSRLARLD
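AlphaScreen read-out: biotin-H3K9 peptide (500 nM) methylation by 20 nM enzyme with 20 uM SAM, 2 h at room temperature after 15 min compound preincubation; anti-monomethyl H3K9 antibody plus donor/acceptor beads, 10 min dark.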
Tau fibril FP = tau fibrillization inhibition (FP); actives 0.39% (n = 280,000); Potency, µM (doses to about 57.7 µM), most hits filed as inhibitors; K18 P301L tau heparin fibrillization, Alexa594 FP, 6 h; note: nearly all actives have a fitted effect of over 55% in size
Target sequence (P10636 561-689 P618L limits assumed): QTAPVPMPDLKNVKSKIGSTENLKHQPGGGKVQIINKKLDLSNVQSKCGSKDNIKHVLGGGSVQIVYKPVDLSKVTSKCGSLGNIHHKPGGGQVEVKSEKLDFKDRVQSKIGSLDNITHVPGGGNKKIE
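Recombinant K18 P301L […], labeled with Alexa 594 at 0.24 uM over 15 uM unlabeled; heparin inducer 20 uM final; 37 C, 6 hr; FP endpoint.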
Tau ThT inhib = blocks human tau fibril formation measured by thioflavin T; P10636; Potency, µM (doses to about 57.4 µM), hits mostly inhibitors; actives 2.1% (n = 270,000); recombinant tau K18 P301L (four-repeat tau fragment), heparin-induced fibrillization, ThT fluorescence; note: nearly all actives have a fitted effect of over 55% in size
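K18 P301L tau (15 uM + 0.24 uM Alexa 594-tagged), heparin 20 uM, NaOAc pH 7, 6 h 37 C; ThT 30 uM, 1 h RT, ex 450/em 510 nm.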
Sfp inh = blocks B. subtilis Sfp PPTase activity. Potency, µM, usual class: inhibitors. Q9F4F7. actives 3.5% (n = 310,000). Biochemical Sfp PPTase activity, qHTS. AID 1490;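 note: the enzyme is Sfp with the accession as filed and its product quenches rhodamine fluorescence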
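Fluorescence-quenching assay with 15 nM Sfp, 5 uM rhodamine-CoA and 12.5 uM BHQ-2-labelled ybbR peptide in pH 7.6 Hepes/MgCl2 buffer. Enzyme was pre-incubated with compound for 15 min at room temperature. Rate was taken from the 30-min fluorescence change (525/598 nm).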
Of the large screens only hits and unclear results are named; the others gave an inactive call; ! = a repeat was not active; [ ] = dose if it differs, or a comment. Compounds with a hit are over-represented: about 11% of the library has one in this group of screens. Unless noted, calls come from the whole dose curve; as a rule, active = well fitted curve in the direction sought with a large enough effect; inconclusive = small, poorly fitted or top-dose-only effect, or another doubt; inactive = no such curve, though single readings can be large; an effect the other way counts as inactive or inconclusive.

CC(=O)c1ccc(C(=O)Nc2ccc(N3CCOCC3)cc2)cc1	Tau ThT inhib 2.2µM
Nn1c(SCC(=O)Nc2ccccc2Oc2ccccc2)nnc1C1CC1	G9a block 50µM (no result: Coupling enz, Tau fluor cs, Tau fibril FP, Tau ThT inhib, Sfp inh)
CCOc1ccc(C(=O)CCN2CCCCC2)cc1	G9a block 8.9µM
CCOC(=O)c1sc2ncn(CC(=O)Nc3ccc(C)cc3Br)c(=O)c2c1C	none (no result: Coupling enz, Sfp inh)
Cc1ccccc1-n1c(=O)/c(=C\c2ccco2)s/c1=C(/C#N)C(=O)Nc1ccccc1	G9a block inconclusive, Tau fibril FP inconclusive, Tau ThT inhib 15.8µM, Sfp inh 50.1µM
Cc1ccc(NC(=O)Cn2c(=O)n(CCCCC(=O)NCc3ccc4c(c3)OCO4)c(=O)c3ccccc32)cc1	none (no result: Coupling enz, Sfp inh)
Oc1ccc(-c2nc3ccccn3c2NCc2ccco2)cc1	G9a block inconclusive
CCOC(=O)CCc1n[nH]c(=O)[nH]c1=O	none
CN1CCN(S(=O)(=O)c2cccc(C(=O)NCc3ccc(Cl)cc3)c2)CC1	none
COc1cccc(Nc2nc(-c3sc(N)nc3C)cs2)c1	Tau fluor cs 14µM[quencher], G9a block inconclusive, Tau ThT inhib 11µM
COc1ccc(NC(=O)CC2Nc3cccc4cccc(c34)NC2=O)cc1 (stereo not drawn)	Tau fluor cs inconclusive, G9a block 25µM!, Tau ThT inhib inconclusive
Cc1cc(=O)[nH]c(SCC(=O)Nc2ncc(S(=O)(=O)c3ccc([N+](=O)[O-])cc3)s2)n1	Tau fluor cs inconclusive, G9a block 45µM
CCCCN(C)CCNC(=O)c1ccc2c(c1)NC(=O)CN2	none (no result: Coupling enz, Sfp inh)
COc1ccc(CCC(=O)N2CCCC(Nc3ccc(OC)cc3)C2)cc1 (stereo not drawn)	G9a block 40µM (no result: Tau fluor cs, Tau fibril FP, Tau ThT inhib)
Cc1ccc(C)c(NC(=S)NCc2ccc3[nH]c4c(c3c2)CCCC4)c1	Tau fluor cs 13µM[quencher], G9a block 40µM, Tau fibril FP inconclusive, Tau ThT inhib inconclusive
COc1ccc(OCc2nnc(SCC(=O)Nc3ccccc3Cl)o2)cc1	none (no result: Tau fluor cs, Tau fibril FP, Tau ThT inhib)
Cc1ccc(Cl)cc1NC(=O)CN1C(=O)c2ccccc2Sc2ncccc21	Tau ThT inhib inconclusive (no result: Coupling enz, Sfp inh)
COc1ccc(C2C(C(=O)c3ccco3)=C(O)C(=O)N2c2nnc(C)s2)cc1OC (stereo not drawn)	G9a block 50µM (no result: Tau fluor cs, Tau fibril FP, Tau ThT inhib)
COc1cccc(-c2noc(COc3ccccc3Cl)n2)c1	Tau fluor cs inconclusive, Tau fibril FP inconclusive, Tau ThT inhib inconclusive (no result: Coupling enz, Sfp inh)
COc1ccc(NC(=O)/C=C/c2ccco2)cn1	G9a block 45µM, Tau ThT inhib inconclusive
COc1ccc(NC(=O)Cn2nc(SC)c(S(=O)(=O)c3ccc(C)cc3)c2N)cc1OC	none (no result: Coupling enz, Sfp inh)
CCN(CC)C(=O)CSc1nnc(COc2ccc(OC)cc2)n1N	none
Cc1c(C(=O)N/N=C/c2cccnc2)sc(N)c1C#N	none (no result: Tau fluor cs, Tau fibril FP, Tau ThT inhib)
CCCN1CCC2(CC1)NC(C(=O)O)Cc1c2[nH]c2ccccc12 (stereo not drawn)	G9a block 14µM (no result: Tau fluor cs, Tau fibril FP, Tau ThT inhib)
CC1CCN(C(=O)C2CCN(S(=O)(=O)c3cccc4cccnc34)CC2)CC1	none (no result: Coupling enz, Tau fluor cs, Tau fibril FP, Tau ThT inhib)
Cc1ccc(C)c(NC(=O)CCN2CCN(C)CC2)c1	none (no result: Tau fluor cs, Tau fibril FP, Tau ThT inhib)
COc1ccc(-c2c(C3C4C=CCCC4(C)C(=O)N3Cc3ccccc3)ccc3ccccc23)cc1 (stereo not drawn)	none (no result: Tau fluor cs, G9a block, Tau fibril FP, Tau ThT inhib)
COc1ccc(CN2CCNC(=O)C2CC(=O)NCC2CCOCC2)c(F)c1 (stereo not drawn)	G9a block 79µM (no result: Coupling enz, Tau fluor cs, Tau fibril FP, Tau ThT inhib)
CCCn1cnc2cc(NCc3ccc(Br)cc3)ccc21	G9a block 44.7µM (no result: Tau fluor cs, Tau fibril FP, Tau ThT inhib)
Cc1cccc(-c2noc(CN(C(C)C)S(=O)(=O)c3ccc(Br)cc3)n2)c1	Tau fluor cs inconclusive, Tau ThT inhib inconclusive (no result: Coupling enz, Sfp inh)
COc1ccc(N=CC2=C(O)c3ccccc3C2=O)c(OC)c1	G9a block inconclusive, Tau ThT inhib inconclusive
O=C(CCN1CCOCC1)c1ccc(Cl)cc1	G9a block 11µM, Tau fibril FP inconclusive
Cc1ccc(C(=O)CSc2nc3c([nH]2)c(=O)n(C)c(=O)n3C)cc1	G9a block 40µM
Cc1ccc(C(=O)N/C(=C/c2ccco2)C(=O)Nc2cccc(C(=O)O)c2)cc1	Sfp inh 45µM (no result: Tau fluor cs, G9a block, Tau fibril FP, Tau ThT inhib)
